Assay [1] is described as follows: Cell Viability - BJ (AID 421; calls by dose curve;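 further: potency means the concentration at half of the fitted maximal effect; cells exposed to compound for 40 hours at 37 °C before readout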). The conditions noted are these: BJ fibroblast viability, qHTS. In short, it runs like this:
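Quantitative HTS: ATP depletion in BJ cells after 40 hr compound exposure in complete culture medium, detected with CellTiter-Glo; AC50 from standard Hill fits.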

A short description of assay [2]: Cell Viability - Jurkat (AID 426;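 active means dose-dependent loss of cell ATP signal giving a full or clear fitted curve, ranked by lower potency value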; further: potency means the concentration at half of the fitted maximal effect). The conditions noted are these: qHTS. In short, it runs like this:
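Jurkat (clone E6-1, human T-cell leukemia) cells, 5000/well in complete medium, were exposed to compound for 40 hr at 37 °C. Viability was read as intracellular ATP by CellTiter-Glo luminescence; AC50 came from Hill fits of concentration-response data.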

The nature of assay [3]: Cell Viability - Hek293 (AID 427;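 active means compounds whose dose-response curve shows a full or clear partial loss of cell viability, called from curve shape rather than a numeric limit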;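 further: potency means the concentration at half of the fitted maximal effect; cells exposed to compound for 40 hours at 37 °C before reading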). As to conditions: qHTS. In short, it runs like this: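 AC50 values derive from Hill-modelled concentration-response of ATP-based luminescence, normalized between DMSO-only and 100 uM tamoxifen controls. Cells were exposed in complete culture medium for 40 hr at 37 °C before detection.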
Assay [4] can be described thus: Cell Viability - NIH 3T3 (AID 541). Further: nearly all actives have a fitted effect of over 25% in size. Further: potency means the concentration at half of the fitted maximal effect.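 On activity change, negative = cytotoxicity: plate controls were DMSO alone for no effect and tamoxifen positive control for full effect.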 The conditions noted are these: NIH 3T3 cell viability, qHTS; series mostly up to 92.2 µM. In short, it runs like this: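 NIH 3T3 mouse embryo fibroblasts (1000 cells/well) were plated in complete medium and treated with compound for 40 hr at 37 °C. Viability was read as intracellular ATP by CellTiter-Glo luminescence; AC50 values came from Hill-equation fits of concentration-response data.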

Assay [5] is described as follows: Cell Viability - HUV-EC-C (AID 542). Further: on the % scale 0 is the no-effect control and ±100 the full control effect; nearly all actives have a fitted effect of over 35% in size. The conditions noted are these: HUV-EC-C endothelial cell viability, qHTS; series mostly up to 92.2 µM. In short, it runs like this:
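HUV-EC-C normal human vascular endothelial cells, 1000 cells/well, pre-incubated 5 hr at 37 °C, then exposed to compounds for 40 hr at 37 °C in complete medium. Viability measured as intracellular ATP by CellTiter-Glo luminescence; AC50 from Hill fits.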

The nature of assay [6]: Cell Viability - H-4-II-E (AID 543). Further: on the % scale 0 is the no-effect control and ±100 the full control effect; nearly all actives have a fitted effect of over 35% in size. The conditions noted are these: H-4-II-E rat hepatoma viability; series mostly up to 92.2 µM. In short, it runs like this: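 Rat hepatoma H-4-II-E cells (1500/well) were plated, incubated 5 hr at 37 °C, then exposed to compounds for 40 hr at 37 °C. Cellular ATP was read by CellTiter-Glo luminescence; AC50 came from Hill-equation fits of concentration-response data.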

Assay [7] can be described thus: Cell Viability - Renal Proximal Tubule (AID 545). Further: nearly all actives have a fitted effect of over 40% in size. As to conditions: renal proximal tubule cells viability; series mostly up to 91.7 µM. In short, it runs like this:
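Cytotoxicity is scored as a concentration-dependent drop in cellular ATP in primary rat renal proximal tubule cells exposed for 40 hr. AC50 derives from Hill modelling.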

A short description of assay [8]: Cell Viability - Mesenchymal (AID 546).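 Further: cells exposed to compound for 40 hours before reading.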 The conditions noted are these: mesenchymal cells viability, qHTS; series mostly up to 91.7 µM. In short, it runs like this: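 AC50 values reflect the drop in intracellular ATP in a human kidney mesenchymal line derived from normal glomeruli. Treatment lasts 40 hr at 37 °C in complete medium, and the signal comes from CellTiter-Glo luminescence.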

The nature of assay [9]: Cell Viability - HepG2 (AID 433; calls by dose curve;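 further: potency means the concentration at half of the fitted maximal effect; potency for ATP loss meaning cytotoxicity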). As to conditions: qHTS. In short, it runs like this: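 Cytotoxicity is scored as loss of intracellular ATP in HepG2 cells exposed to compounds for 40 h. Concentration-response curves, normalized to DMSO and 100 uM tamoxifen, give AC50 values.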
Assay [10] can be described thus: Cell Viability - SK-N-SH (AID 435; calls by dose curve;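 further: potency means the concentration at half of the fitted maximal effect; compound exposure lasted 40 h at 37 °C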). The conditions noted are these: SK-N-SH neuroblastoma cell viability qHTS. In short, it runs like this: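 Cells seeded at 1500 per well and incubated 5 hr at 37 °C. Compound added, then 40 hr at 37 °C. CellTiter-Glo added, 20 min at room temperature, luminescence read.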
Assay [11] can be described thus: Cellular Toxicity (caspase-3) HepG2 (AID 654).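 Further: cells exposed to compound for 16 hours before reading; 0% = DMSO alone and 100% = caspase signal from 100 µM tamoxifen.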 As to conditions: HepG2 caspase-3 activation, luminescence, 0% = DMSO only, 100% = tamoxifen; series mostly up to 92.2 µM. In short, it runs like this: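 HepG2 cells (1500/well) in complete medium were treated with compounds for 16 hr at 37 °C. Caspase-3/7 activity was then read as luminescence from peptide-aminoluciferin cleavage. AC50 came from Hill fits, normalized to DMSO and 100 uM tamoxifen.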

Assay [12] in a line: Cell Viability - N2a (AID 540).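 Further: plate controls were DMSO alone for no effect and tamoxifen control for full effect; nearly all actives have a fitted effect of over 45% in size.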 As to conditions: N2a mouse neuroblastoma cell viability; activity change, negative = cytotoxicity: at 92.2 µM (top of the series). In short, it runs like this:
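Mouse neuroblastoma N2a cells (1500/well) were preincubated 5 hr at 37 °C, then exposed to compounds for 40 hr at 37 °C in complete medium. Viability was read as intracellular ATP by CellTiter-Glo luminescence; AC50 from Hill fits.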

Assay [13] is described as follows: Cell Viability - SH-SY5Y (AID 544). Further: nearly all actives have a fitted effect of over 55% in size. As to conditions: SH-SY5Y neuroblastoma cell viability; series mostly up to 92.2 µM. In short, it runs like this: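 Human neuroblastoma SH-SY5Y cells (1500/well) in complete medium were exposed to compounds for 40 hr at 37 °C; intracellular ATP was then quantified by CellTiter-Glo luminescence after 20 min at room temperature. AC50 came from Hill-equation concentration-response fits.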

A short description of assay [14]: NFAT Signaling Pathway (AID 444; active means well fitted curve in either direction with a large enough effect, not every such curve was filed as active;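 further: carbachol stimulus at about its EC50 of 1 µM final; on the % scale 0 is the no-effect control and ±100 the full control effect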). The conditions noted are these: Jurkat NFAT-bla M1, carbachol, beta-lactamase ratio, 5 h; at 38 µM (top of the series). In short, it runs like this: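 Read-out: CCF4 FRET ratio (460 nm/530 nm) after 1 h RT dye loading, used for %activity and AC50 from titration series. Cells: Jurkat NFAT-β-lactamase/M1 line, treated with compound plus 1 uM carbachol for 5 h, 37 °C.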

The target of assay [15] is Glucocorticoid receptor (Homo sapiens) (UniProt P04150). Briefly: GR-GFP Redistribution (AID 450;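 active means compounds whose dose series gives a full or clear partial fitted curve of increased nuclear translocation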; further: potency means the concentration at half of the fitted maximal effect). The conditions noted are these: U2OS GR-GFP nuclear translocation, laser cytometry, 2 h.
Glucocorticoid receptor (Homo sapiens), sequence (P04150 whole entry, looked up): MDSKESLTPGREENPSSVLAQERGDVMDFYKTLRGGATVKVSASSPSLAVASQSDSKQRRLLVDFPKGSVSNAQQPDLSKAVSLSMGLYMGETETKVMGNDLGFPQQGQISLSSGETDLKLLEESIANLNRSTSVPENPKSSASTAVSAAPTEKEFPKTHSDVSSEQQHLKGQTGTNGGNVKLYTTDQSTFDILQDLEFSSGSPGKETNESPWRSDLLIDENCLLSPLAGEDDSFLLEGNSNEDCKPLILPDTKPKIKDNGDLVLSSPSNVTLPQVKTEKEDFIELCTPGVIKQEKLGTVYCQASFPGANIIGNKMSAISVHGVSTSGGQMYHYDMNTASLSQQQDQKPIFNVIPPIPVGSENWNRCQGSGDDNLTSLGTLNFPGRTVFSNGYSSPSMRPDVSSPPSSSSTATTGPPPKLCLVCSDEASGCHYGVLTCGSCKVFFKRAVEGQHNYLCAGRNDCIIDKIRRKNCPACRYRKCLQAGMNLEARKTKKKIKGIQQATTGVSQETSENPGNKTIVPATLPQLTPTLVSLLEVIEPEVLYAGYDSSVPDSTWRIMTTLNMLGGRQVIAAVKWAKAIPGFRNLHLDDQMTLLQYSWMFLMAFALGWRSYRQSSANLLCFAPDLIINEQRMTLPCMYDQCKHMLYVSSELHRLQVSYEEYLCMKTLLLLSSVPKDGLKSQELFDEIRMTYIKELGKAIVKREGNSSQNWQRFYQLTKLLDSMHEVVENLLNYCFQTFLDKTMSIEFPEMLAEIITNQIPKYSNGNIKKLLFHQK
Assay [16] shares this target. Briefly: GR-EFC Redistribution (AID 451; calls by dose curve; further: potency means the concentration at half of the fitted maximal effect). The conditions noted are these: CHO-K1 GR-EFC translocation, beta-gal luminescence, 2 h. In short, it runs like this:
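Translocation of GR-ED fusion to nuclear EA restores b-gal, read by luminescence after 1 h room-temperature detection. Engineered CHO-K1 biosensor cells, 1,000/well, exposed 2 h at 37 C to titrations up to 46 uM final.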

The target of assay [17] is 3',5'-cyclic-AMP phosphodiesterase 4B (Homo sapiens) (UniProt Q07343). As to the kind of experiment: qHTS Assay for Inhibitors of PDE-IV (AID 607; active means well fitted activation curve with a large enough effect in the main read-out, with a control signal flat, not every such curve was filed as active; further: potency means the concentration at half of the fitted maximal effect). The conditions noted are these: HEK293 ACTOne CNG channel cells, membrane potential fluorescence; series mostly up to 22.9 µM. In short, it runs like this:
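Live HEK293 cells with a modified cyclic nucleotide-gated (CNG) channel report intracellular cAMP via membrane-potential dye fluorescence (ex 535/em 590 nm). Endogenous PDE-IV was targeted. Compounds were tested at up to 22.9 uM final; RO 20-1724 100 uM served as control.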

Assay [18] is described as follows: Stat Signaling Pathway (AID 446; active means well fitted curve in either direction with a large enough effect, not every such curve was filed as active;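 further: ME-180 cervical cancer cells given 40 pM IL-6 alongside compound; SIE-controlled beta-lactamase reporter measured as 460/530 nm FRET emission ratio; on the % scale 0 is the no-effect control and ±100 the full control effect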). The conditions noted are these: ME-180 (cervical carcinoma) SIE beta-lactamase reporter, IL-6 stimulated, 5 h; at 38 µM (top of the series). In short, it runs like this: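 IL-6/STAT signaling read in ME-180 cells via an SIE beta-lactamase reporter. Stimulus was 40 pM IL-6 (its AC50) for 5 hrs, so both activation and inhibition register.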
The target in assay [19] is Mitogen-activated protein kinase 10 (Mus musculus) (UniProt Q61831). As to the kind of experiment: JNK3 AlphaScreen Assay (AID 530; active means well fitted curve in either direction with a large enough effect, not every such curve was filed as active;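 further: kinase came from lysate of stimulated human HepG2 cells; signal reports phosphorylation of biotinylated GST-cJun 1-79 at Ser73 with 10 µM ATP; on the % scale 0 is the no-effect control and ±100 the full control effect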). The conditions noted are these: JNK3 lysate, c-Jun phosphorylation; series mostly up to 57.1 µM. In short, it runs like this: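 Room-temperature AlphaScreen kinase assay; pre-activated HepG2 lysate as JNK3 source, biotin-GST-cJun(1-79) substrate, 10 uM ATP, compound 15 min preincubation.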

Unmarked numbers belong to inactive results. Inconclusive results are not listed. Active and inactive are the calls of the source. Unless noted, the call rests on the fitted dose curve; in most records, active means well fitted curve in the direction sought with a large enough effect; inconclusive means small, poorly fitted or top-dose-only effect, or another doubt; inactive means no such curve, though single readings can be large; an effect the other way counts as inactive or inconclusive. Where only a bound is given, the exact number is not on record here.

3',5'-cyclic-AMP phosphodiesterase 4B (Homo sapiens), sequence (Q07343 whole entry, looked up): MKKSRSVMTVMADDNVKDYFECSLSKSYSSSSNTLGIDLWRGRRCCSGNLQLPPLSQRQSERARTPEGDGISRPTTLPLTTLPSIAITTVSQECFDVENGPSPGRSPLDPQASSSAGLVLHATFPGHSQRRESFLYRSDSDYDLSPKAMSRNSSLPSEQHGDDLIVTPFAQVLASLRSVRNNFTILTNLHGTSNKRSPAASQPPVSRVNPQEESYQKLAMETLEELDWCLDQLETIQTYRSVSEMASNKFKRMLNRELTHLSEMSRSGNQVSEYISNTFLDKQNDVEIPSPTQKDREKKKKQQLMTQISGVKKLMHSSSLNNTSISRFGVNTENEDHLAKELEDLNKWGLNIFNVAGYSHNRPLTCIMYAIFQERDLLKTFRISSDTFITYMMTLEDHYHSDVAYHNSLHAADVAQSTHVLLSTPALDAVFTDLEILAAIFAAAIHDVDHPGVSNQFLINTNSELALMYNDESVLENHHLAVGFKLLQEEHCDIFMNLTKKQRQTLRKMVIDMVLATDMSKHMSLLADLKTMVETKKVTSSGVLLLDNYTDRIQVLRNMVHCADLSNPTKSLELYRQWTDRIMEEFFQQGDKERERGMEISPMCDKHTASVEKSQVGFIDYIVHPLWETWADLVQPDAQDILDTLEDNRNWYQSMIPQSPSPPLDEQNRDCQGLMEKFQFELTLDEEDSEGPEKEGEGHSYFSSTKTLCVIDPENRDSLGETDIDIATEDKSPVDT

Take `Nc1ccc(Cl)cc1N`: the Potency was above 92 µM in assay [1], 4.05 µM (active) in [2], above 92 µM in assay [3] and 0.631 µM (active) in assay [4]. The Potency result in assay [5], in [6], in assay [7] and in assay [8] was “inactive” throughout.

With `COc1ccc(C(c2ccc(OC)cc2)C(Cl)(Cl)Cl)cc1`, the Potency in assay [1], in assay [9] and in assay [10] was above 92 µM each time. Besides, the Potency result in assay [4], in [5] and in assay [8] was “inactive” in each case. Moreover, the result in assay [11] was inactive.

In the case of `CCOCCOC(C)=O`, the Potency in assay [1], in assay [2], in [3], in assay [9] and in [10] was above 92 µM each time. In addition, the activity change, negative = cytotoxicity in [12] is -15.1%. The Potency entry in assay [4], in [5], in assay [6], in assay [13], in assay [7] and in [8] was “inactive” throughout. Moreover, the call in assay [11] was inactive.

As to `CCCCOC(=O)c1ccccc1C(=O)OCc1ccccc1`, the Potency in assay [1], in assay [2], in [3], in [9] and in assay [10] was above 92 µM each time. For the same compound, in assay [12], the activity change, negative = cytotoxicity is -9.01%. Besides, the Potency result in assay [4], in [5], in [6], in assay [13], in [7] and in assay [8] was “inactive” each time. Moreover, in assay [11], the call was inactive.

As for `Cc1c(C(=O)c2cccc3ccccc23)c2cccc3c2n1[C@H](CN1CCOCC1)CO3`, the activity change, negative = inhibition in assay [14] is -21.8%. Also, the Potency in assay [15] and in assay [16] was above 46 µM each time. The Potency result in assay [17] is “inactive”.

Consider `COC(C)(C)CCCC(C)C/C=C/C(C)=C/C(=O)OC(C)C` (stereo unspecified), for which the Potency in assay [1], in [2], in assay [3], in assay [9] and in assay [10] was above 92 µM throughout. Also, the activity change, negative = cytotoxicity in assay [12] was -12%. The Potency result in [4], in assay [5], in assay [6], in [13], in assay [7] and in assay [8] was “inactive” in each case. The compound was called inactive in [11].

On to `C#CCOC(=O)C1=CCCN(C)C1`, for which the activity change, negative = inhibition in [14] was 44.2% [activator] (active). Also, in assay [18], the activity, negative = inhibition was 14.7%. Further, the Potency in [15] is above 46 µM; in assay [16] it was above 46 µM; in [17] it was 0.398 µM (active).

Take `S=C(NC1CCCCC1)N1CCC(c2cnc[nH]2)CC1`: the activity, negative = inhibition in [18] was 6.17%. For the same compound, the Potency in assay [15] and in assay [16] was above 46 µM throughout. Besides, in [17], the Potency result was “inactive”.

Turning to `O=C(O)C(Cl)Cl`, the Potency in assay [1], in assay [2], in [3], in [9] and in assay [10] was above 92 µM throughout. For the same compound, the activity change, negative = cytotoxicity in assay [12] is 2.37%. Besides, the Potency result in [4], in assay [5], in [6], in assay [13], in assay [7] and in [8] was “inactive” each time. Further, in assay [11], the call was inactive.

Turning to `Nc1ccc([N+](=O)[O-])cc1`, the Potency in assay [1], in assay [2], in [3], in [9] and in assay [10] was above 92 µM each time. Moreover, the activity change, negative = cytotoxicity in assay [12] was 0.412%. Besides, the Potency entry in assay [4], in [5], in assay [6], in assay [13], in [7] and in [8] was “inactive” each time. In assay [11], the outcome was inactive.

As for `CCCN1CCO[C@@H]2c3cc(O)ccc3OC[C@@H]21`, the Potency in [16] was above 46 µM. The Potency result in assay [17] is “inactive”.

As to `c1cc2ccc3cccc4ccc(c1)c2c34`, the Potency in [1], in assay [2], in assay [3], in assay [9] and in assay [10] was above 92 µM in each case. In addition, in [12], the activity change, negative = cytotoxicity was 2.91%. Moreover, the Potency entry in [4], in assay [5], in [6], in [13], in [7] and in assay [8] was “inactive” each time. In assay [11], the result was inactive.

As for `CNCCc1ccc(O)c(O)c1`, the activity change, negative = inhibition in assay [14] was 4.43%. Besides, the activity, negative = inhibition in assay [18] was -23.7%. The Potency in [15] and in assay [16] was above 46 µM in each case. In [19], the result was inactive. Further, the Potency entry in [17] was “inactive”.

`O=[N+]([O-])c1cc([N+](=O)[O-])c2ccccc2c1`: the Potency in assay [1], in [2], in assay [3], in [9] and in assay [10] was above 92 µM each time. Moreover, the activity change, negative = cytotoxicity in [12] is -22.1%. The Potency entry in assay [4], in [5], in [13], in [7] and in [8] was “inactive” each time. Further, the compound was called inactive in [11].

Source of the values: PubChem BioAssay (NCATS).
